Assay outcomes from PubChem.
This is a sample that favours compounds with a hit; in the whole collection about 4.1% have one here.
hcDAF12 agonist – activates DAF-12 receptor from parasite H. contortus; HEK293 hcDAF-12 lit1-tk-luc reporter, luminescence; 0% DMSO, 100% Δ7-dafachronic acid; activation, % at 6.8 µM; hit rate 1.4% among 370,000;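 active means activation above the mean of all tested compounds plus 3 SD, cut at about 5.5% in these data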
DAX1 inh-1 – inhibitors of DAX1 repression of SF-1 activated StAR promoter | hit rate 1.1% among 370,000 | inhibition, % at 6.8 µM | HEK293T StAR-luciferase reporter, SF-1/DAX-1 repression relief;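 active means inhibition above the mean over all tested compounds plus 3 SD, cut at about 3.6% in these data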;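 further: higher inhibition means more luminescence from relief of DAX-1 repression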
hgDAF-12 ag – agonists of H. glycines DAF-12 nuclear receptor. HEK293 GAL4-hgDAF12 UAS-luciferase reporter, agonist luminescence; normalized to butyrate control. activation, % at 6.8 µM. hit rate 1.8% among 370,000;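 active means activation above a cutoff set at the mean of all screened compounds plus 3 SD, cut at about 10% in these data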
DAX1 inh-2 – inhibits human nuclear receptor DAX1; inhibition, % at 6.75 µM; P51843; hit rate 0.99% among 340,000; AID 504766; HEK293 Gal4-DAX1 luciferase reporter, luminescence;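 active means inhibition above the mean over all tested compounds plus 3 SD, cut at about 4.2% in these data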;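 further: inhibition shows as a rise in luminescence from relieved DAX1 repression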
ssDAF12 agonist – activates DAF-12 receptor from parasite S. stercoralis; AID 652126; hit rate 1% among 370,000; activation, % at 6.8 µM; HEK293 ssDAF-12/GRIP1 lit1-tk-luc reporter, luminescence; % of 3 µM dafachronic acid response;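 active means activation above the mean over all tested compounds plus 3 SD, cut at about 0.9% in these data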
hgDAF12 ag – confirmation of H. glycines DAF-12 agonists; shares compounds with hgDAF-12 ag; HEK293 GAL4-hgDAF12 luciferase reporter, agonist mode; percent of butyrate response; activation, % at 6.8 µM; hit rate 80% among 3,300;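 active means mean activation over triplicate wells above the hit cutoff derived from the earlier primary screen, cut at about 11% in these data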
LXR ag 2 – activates human LXR-beta, counter-screen for DAF-12 agonists; 3,300 tested, under 10 active; activation, % at 6.8 µM; HEK293 Gal4-LXR luciferase reporter, 24 h; shares compounds with hgDAF-12 ag;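 active means mean activation of the triplicate above a set limit carried over from the primary screen, none filed active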
Target sequence (P55055 whole entry, looked up, the tested form may be a part): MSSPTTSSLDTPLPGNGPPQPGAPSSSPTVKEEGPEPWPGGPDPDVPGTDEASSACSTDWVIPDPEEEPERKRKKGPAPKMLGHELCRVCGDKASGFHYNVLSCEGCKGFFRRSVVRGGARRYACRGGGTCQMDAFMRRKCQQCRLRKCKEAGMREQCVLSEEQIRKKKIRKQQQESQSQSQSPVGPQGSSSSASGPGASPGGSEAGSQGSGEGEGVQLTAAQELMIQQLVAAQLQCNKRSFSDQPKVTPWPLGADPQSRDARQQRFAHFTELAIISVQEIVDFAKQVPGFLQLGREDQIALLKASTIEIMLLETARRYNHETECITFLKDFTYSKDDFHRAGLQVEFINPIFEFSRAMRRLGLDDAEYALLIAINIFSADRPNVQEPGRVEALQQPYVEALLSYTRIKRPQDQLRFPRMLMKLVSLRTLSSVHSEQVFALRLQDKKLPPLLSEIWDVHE
Each line names hits and unclear results; the compound was inactive in the other large screens (follow-up assays come after a bar, where shown).

c1ccn2cc(CSc3nnc4ccccn34)nc2c1	DAX1 inh-1 3.8, hgDAF-12 ag 14, ssDAF12 agonist 1.1 | hgDAF12 ag 14 | LXR ag 2 inactive
CCCC1CCC2(CC1)CCC2OC(=O)Nc1c(OC)cccc1OC (centres undefined)	none (no result: DAX1 inh-1, DAX1 inh-2)
COC(=O)c1cccc(NC(=O)c2onc3c2CCCC3)c1	hcDAF12 agonist 6.0, DAX1 inh-1 3.8, hgDAF-12 ag 17 | hgDAF12 ag 18 | LXR ag 2 inactive
CCC(Cc1ccccc1)NC(=O)Cn1cccc1C(=O)c1ccccc1 (centres undefined)	none
CCn1c(=N)n(CC(=O)c2ccc(OC)cc2)c2ccccc21	none
O=C(O)c1ccc(/C=C2\CCCc3c2nc2ccccc2c3C(=O)O)cc1	none
C=CCN1C(=O)[C@@H](CC(=O)N2CCN(C(=O)c3ccco3)CC2)[C@]2(C(=O)OCC)CCCCC/C=C/12	none (no result: DAX1 inh-2)
Nc1nc2ccccc2n1C(=O)c1cccs1	hgDAF-12 ag 15, ssDAF12 agonist 1.0 | hgDAF12 ag 13 | LXR ag 2 inactive
CC(=O)Oc1ccccc1-c1nc(/C=C/c2ccccc2)no1	hcDAF12 agonist 6.3, hgDAF-12 ag 17.0 | hgDAF12 ag 17.8 | LXR ag 2 inactive
Cc1cc(NC(=O)c2cccc(F)c2)ncc1NC(=O)c1ccco1	hgDAF-12 ag 15 | hgDAF12 ag 12 | LXR ag 2 inactive
[O-][n+]1ccccc1C(O)CSc1ccccc1 (centres undefined)	none (no result: DAX1 inh-2)
CSc1ccc(Oc2cccc3c2S(=O)(=O)N(C2CC2)C[C@@H](COCc2ccccc2)O3)cc1C	none (no result: DAX1 inh-2)
COc1ccc(OC)c(NC(=O)c2cc3c(=O)n4ccccc4nc3n2C)c1	none
Cc1nc(C(C)NC(=O)CCc2nnc(CCCc3ccccc3)o2)c(C)s1 (centres undefined)	hgDAF-12 ag 13.2 | hgDAF12 ag inactive | LXR ag 2 inactive
CCCCN1C[C@@H]2CSCCS(=O)(=O)N2C1=O	none (no result: DAX1 inh-2)
COc1ccc2occ(C(=O)c3cccs3)c2c1	hgDAF-12 ag 15 | hgDAF12 ag 13 | LXR ag 2 inactive
CC1=C/C(=N\NC(=O)c2ccccc2)CC1	hgDAF-12 ag 14 | hgDAF12 ag inactive | LXR ag 2 inactive
Cc1ccsc1C(=O)NNC(=O)C1CC=CCC1C(=O)O (centres undefined)	DAX1 inh-1 4.2, hgDAF-12 ag 17.2, ssDAF12 agonist 1.4 | hgDAF12 ag inactive | LXR ag 2 inactive
CNc1ncc(C(=O)c2ccc(Br)cc2)s1	hgDAF-12 ag 26 | hgDAF12 ag 16 | LXR ag 2 inactive
COc1ccc(NC(=O)c2cc3ccccc3cc2O)cc1	hgDAF-12 ag 15 | hgDAF12 ag 16 | LXR ag 2 inactive
Cc1ncc(S(=O)(=O)c2ccccc2)c(-c2ccccc2)n1	none
Nc1ccc2nc(SCc3cccc(F)c3)sc2c1	hgDAF-12 ag 16 | hgDAF12 ag 12 | LXR ag 2 inactive
NC1=[N+](Cc2ccccc2)C(Cc2ccccc2)C2C(=C3CCCCC3n3c(=O)n(-c4ccccc4)c(=O)n32)N1 (centres undefined)	none (no result: DAX1 inh-2)
Cc1ccc(N=Cc2c(O)[nH]c3ccccc23)c([N+](=O)[O-])c1	DAX1 inh-1 4.1, hgDAF-12 ag 15 | hgDAF12 ag 12 | LXR ag 2 inactive
CN(C)c1ccc(C2=NOC(CN3C(=O)c4ccccc4S3(=O)=O)C2)cc1 (centres undefined)	hgDAF-12 ag 13 | hgDAF12 ag 18 | LXR ag 2 inactive
CCC(=O)c1ccc(OCc2ccc(C(=O)OC)cc2)cc1	hgDAF-12 ag 16 | hgDAF12 ag 15 | LXR ag 2 inactive
Oc1ccccc1C=Nc1ccccc1-c1nc2ccccc2[nH]1	hgDAF-12 ag 18 | hgDAF12 ag inactive | LXR ag 2 inactive
NNC(=O)c1ccc2nc(-c3ccc(Br)cc3)cn2c1	hgDAF-12 ag 15 | hgDAF12 ag 18 | LXR ag 2 inactive
CCOCC(=O)Nc1nc2ccccc2s1	none
Cc1ccc(-c2nc3ccccc3nc2Cl)cc1	none
